The source made the active and inactive calls. The calls were made as follows: active = hit-call score of the fitted dose curve at least 0.9, where 1 is the maximum; inactive = score below 0.9.
Each compound was assayed against Cytochrome P450 2C19 (Homo sapiens) (UniProt P33261) (assay: ERF_FR_ADME_hCYP2C19_Omeprazole: Eurofins (ERF) CYP450-related Enzyme Activity (ADME) Assay for CYP2C19, Omeprazole Substrate).
Cytochrome P450 2C19 (Homo sapiens), sequence (P33261 whole entry, looked up): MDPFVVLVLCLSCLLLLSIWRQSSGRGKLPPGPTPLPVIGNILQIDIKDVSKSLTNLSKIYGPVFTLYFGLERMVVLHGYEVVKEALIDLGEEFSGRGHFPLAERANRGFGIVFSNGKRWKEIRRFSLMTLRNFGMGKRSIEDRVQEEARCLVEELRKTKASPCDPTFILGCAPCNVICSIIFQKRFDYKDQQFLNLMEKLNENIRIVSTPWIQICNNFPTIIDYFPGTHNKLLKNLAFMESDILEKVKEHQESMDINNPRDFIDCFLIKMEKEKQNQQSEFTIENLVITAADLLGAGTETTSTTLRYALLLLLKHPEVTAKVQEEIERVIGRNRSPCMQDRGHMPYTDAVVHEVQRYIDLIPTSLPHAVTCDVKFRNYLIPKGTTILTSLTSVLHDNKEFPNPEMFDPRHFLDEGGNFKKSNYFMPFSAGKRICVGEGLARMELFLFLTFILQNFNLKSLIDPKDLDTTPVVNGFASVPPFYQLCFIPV
Method: ERF_FR_ADME_hCYP2C19_Omeprazole is a biochemical, single-readout assay that uses extracted gene-proteins in a cell-free assay. Measurements were taken 0.16 hour after chemical dosing in a 96-well plate. See CYP2C19 inhibition (HLM, omeprazole substrate).ERF_FR_ADME_hCYP2C19_Omeprazole is an assay component calculated from the ERF_FR_ADME_hCYP2C19_Omeprazole assay. It is designed to measure enzyme activity using a type of enzyme reporter as detected by peak area response of 5-hydroxyomeprazole with HPLC-MS/MS technology.Data from the assay component ERF_FR_ADME_hCYP2C19_Omeprazole was analyzed at the assay endpoint, ERF_FR_ADME_hCYP2C19_Omeprazole, in the positive analysis fitting direction relative to acetonitrile as the negative control and baseline of activity. Using a type of enzyme reporter, loss-of-signal activity can be used to understand changes in enzymatic activity as they relate to gene CYP2C19. To generalize the intended target to other relatable targets, this assay endpoint is annotated to the cyp intended target family, where the subfamily is steroidogenesis-related.
Assay is performed using 0.5uM omeprazole, cells are pre-incubated for 5 minutes, and then 10 minutes incubation with NADPH at 37C. Test Sample Requirements: Minimum for 1) Screen: 100 ul of 10 mM stock -OR- 1 to 2 mg (pre-weighed). 2) Dose Response: 250 ul of 10 mM stock -OR- 1.5 to 2 mg (pre-weighed).
In the case of `O=C(/C=C/c1ccc(O)cc1)CC(=O)/C=C/c1ccc(O)cc1`, the AC50 is reported as 1740 nM (active).

Source: PubChem BioAssay AID2284090 (EPA ToxCast)
